For 40 compounds, outcome results are on record in PubChem BioAssay (EPA / NIEHS).

SMILES strings stand for the structures. Inconclusive results are not listed. Activity calls are given as the source filed them. The calls were made as follows: active = hit-call score of the fitted dose curve at least 0.9, where 1 is the maximum; inconclusive = response in the unintended direction; inactive = score below 0.9.

This experiment deals with Retinoic acid receptor RXR-alpha (Homo sapiens) (UniProt P19793). Briefly: ATG_RXRa_TRANS: Attagene TRANS-FACTORIAL HepG2 Assay for human Retinoid X Receptor alpha (RXRa) (AID 2283012). How it is done: ATG_TRANS is a cell-based, multiplexed-readout assay that uses HepG2, a human liver cell line, with measurements taken at 24 hours after chemical dosing in a 24-well plate.ATG_RXRa_TRANS is one of 30 assay component(s) measured or calculated from the ATG_TRANS assay. It is designed to make measurements of mRNA induction, a form of inducible reporter, as detected with fluorescence intensity signals by Reverse transcription polymerase chain reaction (RT-PCR) and Capillary electrophoresis technology.Data from the assay component ATG_RXRa_TRANS was analyzed into 1 assay endpoint. This assay endpoint, ATG_RXRa_TRANS, was analyzed in the positive analysis fitting direction relative to DMSO as the negative control and baseline of activity. Using a type of inducible reporter, measures of mRNA for gain-of-signal activity can be used to understand the reporter gene at the transcription factor-level as they relate to the gene RXRA. Furthermore, this assay endpoint can be referred to as a primary readout, because this assay has produced multiple assay endpoints where this one serves a reporter gene function. To generalize the intended target to other relatable targets, this assay endpoint is annotated to the nuclear receptor intended target family, where the subfamily is non-steroidal.
Retinoic acid receptor RXR-alpha (Homo sapiens), sequence (P19793 whole entry, looked up): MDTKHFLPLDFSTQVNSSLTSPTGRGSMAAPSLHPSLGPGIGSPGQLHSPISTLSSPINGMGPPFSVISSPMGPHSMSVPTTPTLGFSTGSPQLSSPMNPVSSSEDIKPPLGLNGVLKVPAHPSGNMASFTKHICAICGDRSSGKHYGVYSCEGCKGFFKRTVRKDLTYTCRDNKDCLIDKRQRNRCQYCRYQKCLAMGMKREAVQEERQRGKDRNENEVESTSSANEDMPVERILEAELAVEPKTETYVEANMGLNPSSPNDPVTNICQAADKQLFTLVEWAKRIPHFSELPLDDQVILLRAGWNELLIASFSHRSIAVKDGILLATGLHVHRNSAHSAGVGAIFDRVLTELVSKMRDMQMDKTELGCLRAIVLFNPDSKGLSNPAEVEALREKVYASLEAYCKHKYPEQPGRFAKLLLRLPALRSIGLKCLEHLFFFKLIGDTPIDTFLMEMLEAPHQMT
Human liver HepG2 cells are transiently transfected with multiple reporter transcription units (MRTUs) in 6-well plates using FuGene 6 reagent (Roche; 3 ml FuGene/1 mg DNA). The MRTU constructs are regulated by a cis-regulating element (promoter). […] A major difference between the CIS and TRANS system is that in CIS activities of endogenous TFs are measured, whereas the TRANS assay evaluates changes in activities of exogenous, chimeric NR-Gal4 proteins. […] At the end of 24 hour incubation, total RNA was isolated using TriZol reagent (Invitrogen). The isolated RNA is then reverse-transcribed using oligo(dT) primer and Mo-MLV reverse transcriptase (Invitrogen) with DNAse I (Ambion) treatment for 30 min. The one-tenth of the produced cDNA was amplified by PCR using Taq DNA polymerase (Invitrogen) and two reporter sequence-specific primers. The PCR products were fluorescently labeled by primer extension with 6-arboxyfluorescein (6-FAM) 5'-labeled reporter sequence-specific primer (2 min at 95 C, 20 s at 68 C and 10 min at 72 C) and these products were digested with 5U of HpaI (New England Biolabs) for 2h at 37 C. The fragments were purified using Qiaquick PCR columns (Qiagen), analyzed on an ABI 3130xL genetic analyzer (Applied Biosystems) with peak positions identified by using a set of X-rhodamine (ROX)-labeled MapMarker1000 molecular weight standards (BioVentures). The raw capillary electrophoresis data was processed using Attagraph software (Attagene).
Turning to `CCOP(=S)(OCC)SCn1c(=O)oc2cc(Cl)ccc21`, the compound was called inactive.
The value for `CCCCNC(=O)n1c(NC(=O)OC)nc2ccccc21` was “inactive”; that for `CC1COC(Cn2cncn2)(c2ccc(Oc3ccc(Cl)cc3)cc2Cl)O1` (stereo not given) was “inactive”; that for `CC(C)(C)c1ccc(CSc2cnn(C(C)(C)C)c(=O)c2Cl)cc1` was “inactive”.
The value for `COc1nc(C)nc(NC(=O)NS(=O)(=O)c2ccccc2CCC(F)(F)F)n1` was “inactive”; that for `CC(Oc1ccc(Cl)cc1Cl)C(=O)O` (stereo not given) was “inactive”.
As to `COc1ccc(C(c2ccc(OC)cc2)C(Cl)(Cl)Cl)cc1`, the outcome was inactive.
On to `CCCCC(CC)COC(=O)c1ccccc1C(=O)OCC(CC)CCCC` (stereo not given), for which the call was inactive.
The value for `CC(C)C1(C)N=C(c2nc3ccccc3cc2C(=O)O)NC1=O` (stereo not given) was “inactive”; that for `COc1cnc(OC)n2nc(NS(=O)(=O)c3c(OCC(F)F)cccc3C(F)(F)F)nc12` was “inactive”.
In the case of `CO/C=C(/C(=O)OC)c1ccccc1Oc1cc(Oc2ccccc2C#N)ncn1`, the outcome was inactive.
The value for `N#Cc1nn(-c2c(Cl)cc(C(F)(F)F)cc2Cl)c(N)c1S(=O)C(F)(F)F` (stereo not given) was “inactive”; that for `CON(C)C(=O)Nc1ccc(Cl)c(Cl)c1` was “inactive”.
The value for `CS/C(C)=N/OC(=O)N(C)SN(C)C(=O)O/N=C(\C)SC` was “inactive”; that for `CC(C)Oc1cc(-n2nc(C(C)(C)C)oc2=O)c(Cl)cc1Cl` was “inactive”.
For the compound `C=CC1(C)OC(=O)N(c2cc(Cl)cc(Cl)c2)C1=O` (stereo not given), the compound was called inactive.
The value for `Cc1ccc(-c2c(Cl)nc(C#N)n2S(=O)(=O)N(C)C)cc1` was “inactive”; that for `COP(=S)(OC)Oc1nc(Cl)c(Cl)cc1Cl` was “inactive”.
The value for `CNC(=S)S` was “inactive”; that for `CCOC(=O)CC(SP(=S)(OC)OC)C(=O)OCC` (stereo not given) was “inactive”.
For the compound `CCCCNC(=O)OCC#CI`, the outcome was inactive.
The value for `COc1nc(NC(C)C)nc(NC(C)C)n1` was “inactive”.
The value for `COC(=O)N(OC)c1ccccc1COc1ccn(-c2ccc(Cl)cc2)n1` was “inactive”; that for `O=C(Nc1ccccc1)Nc1ccnc(Cl)c1` was “inactive”.
As for `CCCC1COC(Cn2cncn2)(c2ccc(Cl)cc2Cl)O1` (stereo not given), the outcome was inactive.
The value for `O=C(O)c1nc(Cl)ccc1Cl` was “inactive”; that for `COc1nc(C)nc(NC(=O)NS(=O)(=O)c2ccccc2Cl)n1` was “inactive”.
The value for `CCCN(CCC)c1c([N+](=O)[O-])cc(S(N)(=O)=O)cc1[N+](=O)[O-]` was “inactive”; that for `COC(=O)C=C(C)OP(=O)(OC)OC` was “inactive”.
The value for `CCCCOC(=O)c1ccccc1C(=O)OCCCC` was “inactive”.
With `C=CCC1=C(C)[C@@H](OC(=O)[C@@H]2[C@@H](C=C(C)C)C2(C)C)CC1=O`, the compound was classed as inactive.
The value for `COC(=O)C(C)Oc1ccc(Oc2ccc(Cl)cc2Cl)cc1` (stereo not given) was “inactive”; that for `CCNc1nc(Cl)nc(NCC)n1` was “inactive”; that for `CN(C)C(=S)SSC(=S)N(C)C` was “inactive”.
`OC(c1ccc(Cl)cc1)(c1cncnc1)c1ccccc1Cl` (stereo not given): the outcome was inactive.
The value for `C=CCC1=C(C)C(OC(=O)C2C(C=C(C)C)C2(C)C)CC1=O` (stereo not given) was “inactive”; that for `CNC(=O)ON=CC(C)(C)SC` was “inactive”; that for `Oc1ccccc1-c1ccccc1` was “inactive”.
The value for `COP(N)(=O)SC` (stereo not given) was “inactive”; that for `CCNc1nc(Cl)nc(NC(C)C)n1` was “inactive”.
